Results taken from PubChem BioAssay (NCI).
Compounds without any hit were thinned out: in the full panel of roughly 79,000, 15% have a hit. Calls of active or inactive are those of the source. Rule as the data show it: active = growth inhibition above about 70%; inactive = the rest.

Columns and labels:
[1] = NCI Yeast Anticancer Drug Screen. Data for the rad50 strain (AID 155);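 also: 0% = growth of vehicle-only cultures of the same strain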; conditions: S. cerevisiae rad50 strain growth inhibition, hits give high values
Outline: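 Genetically altered yeast (DNA repair pathway); compound treatment; growth inhibition vs vehicle ctrl.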

[2] = NCI Yeast Anticancer Drug Screen. Data for the mec2-1 strain (AID 157); conditions: S. cerevisiae mec2-1 strain, hits give high values
Outline: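 Mutant yeast (mec2-1) grown with compound; growth inhibition relative to vehicle control reported.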

[3] = NCI Yeast Anticancer Drug Screen. Data for the sgs1 mgt1 strain (AID 161);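 also: 0% = growth of cultures given vehicle only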; conditions: S. cerevisiae sgs1 mgt1 strain, hits give high values
Outline: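 Compounds are added to genetically altered yeast, and growth is compared with cultures given vehicle alone to give percent inhibition.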

[4] = NCI Yeast Anticancer Drug Screen. Data for the cln2 rad14 strain (AID 165);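 also: 0% = growth equal to vehicle treated cultures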; conditions: S. cerevisiae cln2 rad14 strain, hits give high values
Outline: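 Readout is yeast growth inhibition versus vehicle-treated controls, using a strain with cln2 and rad14 alterations exposed to compound.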

[5] = NCI Yeast Anticancer Drug Screen. Data for the bub3 strain (AID 167); conditions: S. cerevisiae bub3 mutant strain, hits give high values
Outline: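 Yeast carrying a defined mutation is treated with each compound, and growth is compared with that of vehicle-exposed cells to give inhibition.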

[6] = NCI Yeast Anticancer Drug Screen. Data for the mlh1 rad18 strain (AID 175); conditions: S. cerevisiae mlh1 rad18 strain growth inhibition, hits give high values
Outline: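 Genetically defined yeast (DNA repair-deficient) exposed to compounds; growth inhibition determined relative to vehicle.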

[7] = at 5.0 µM (retest, dose inferred, filed as 0.5)
[8] = at 50.0 µM (retest, dose inferred, filed as 5.0)

Measured: growth inhibition

COc1cc2c(cc1OC(C)=O)C(=O)C(Br)(Br)CCC2
inactive: [1]; [7] 66% | [1]; at 50.0 µM 62.5% | [2]; [7] 32% | [3]; at 50.0 µM 65.1% | [4]; [7] 13% | [5]; [7] 10% | [5]; [8] 47% | [6]; [7] 49%
active: [1]; [8] 99% | [2]; [8] 99% | [2]; at 50.0 µM 98.5% | [3]; [7] 88% | [3]; [8] 99% | [4]; [8] 98% | [4]; at 50.0 µM 94.2% | [5]; at 50.0 µM 99% | [6]; [8] 99% | [6]; at 50.0 µM 98.5%

Oc1ccccc1C1C=C(c2ccccc2)NC(N2CCCCC2)=C1c1nc2ccccc2[nH]1 (configuration not stated)
inactive: [1]; [7] -9% | [1]; [8] -11% | [1]; at 50.0 µM 18.1% | [2]; [7] -9% | [2]; [8] -13% | [2]; at 50.0 µM -5.15% | [3]; [7] -9% | [3]; [8] -10% | [3]; at 50.0 µM 5.05% | [4]; [7] -22% | [4]; [8] -14% | [4]; at 50.0 µM 40% | [5]; [7] -13% | [5]; [8] 6% | [5]; at 50.0 µM 29.4% | [6]; [7] 2% | [6]; [8] -2% | [6]; at 50.0 µM 9.4%

CC1=CCC[C@@H]2C1(C)CCC(C)[C@@]2(C)CC1=CC(=O)C=CC1=O (some centres not stated)
inactive: [1]; [7] 18% | [2]; [7] 27% | [3]; [7] 52% | [4]; [7] -12% | [5]; [7] 14% | [6]; [7] 40%
active: [1]; [8] 95% | [1]; at 50.0 µM 86.1% | [2]; [8] 96% | [2]; at 50.0 µM 89.2% | [3]; [8] 95% | [3]; at 50.0 µM 88.8% | [4]; [8] 92% | [4]; at 50.0 µM 85.5% | [5]; [8] 93% | [5]; at 50.0 µM 86.8% | [6]; [8] 92% | [6]; at 50.0 µM 87%

Oc1ccc(O)c(C2CCCCC2)c1
inactive: [1]; [7] 30% | [2]; [7] 62% | [3]; [7] 46% | [4]; [7] 46% | [4]; at 50.0 µM 50.4% | [5]; [7] 51%
active: [1]; [8] 94% | [1]; at 50.0 µM 96.7% | [2]; [8] 99% | [2]; at 50.0 µM 89.7% | [3]; [8] 99% | [3]; at 50.0 µM 78.2% | [4]; [8] 94% | [5]; [8] 99% | [5]; at 50.0 µM 89% | [6]; [7] 83% | [6]; [8] 99% | [6]; at 50.0 µM 94.8%

O=C(Oc1cc([N+](=O)[O-])ccc1Cl)Oc1cc([N+](=O)[O-])ccc1Cl
inactive: [1]; [7] -6% | [2]; [7] 0% | [3]; [7] -7% | [4]; [7] 0% | [5]; [7] -9% | [6]; [7] -5%
active: [1]; [8] 97% | [1]; at 50.0 µM 97.5% | [2]; [8] 99% | [2]; at 50.0 µM 99.5% | [3]; [8] 99% | [3]; at 50.0 µM 98.6% | [4]; [8] 98% | [4]; at 50.0 µM 97.9% | [5]; [8] 98% | [5]; at 50.0 µM 98.8% | [6]; [8] 98% | [6]; at 50.0 µM 98.6%

C=C1CC[C@H]2C(C)=CC[C@@H]3[C@H](OC(=O)[C@H]3CN3CCN(c4ccc(C)c([N+](=O)[O-])c4)CC3)[C@@H]12
inactive: [1]; [7] 29% | [1]; [8] 65% | [1]; at 50.0 µM 69% | [2]; [7] 30% | [2]; [8] 40% | [2]; at 50.0 µM 66.2% | [3]; [7] 52% | [4]; [7] 48% | [4]; [8] 60% | [4]; at 50.0 µM 63% | [5]; [7] 52% | [5]; at 50.0 µM 69.8% | [6]; [7] 42% | [6]; at 50.0 µM 47.8%
active: [3]; [8] 76% | [3]; at 50.0 µM 79.6% | [5]; [8] 71% | [6]; [8] 72%

Nc1cccc2cccnc12
active: [1]; [8] 72% | [1]; at 50.0 µM 89.3% | [3]; at 50.0 µM 78.4% | [6]; at 50.0 µM 91%
inactive: [1]; [7] 31% | [2]; [7] 8% | [2]; [8] 14% | [2]; at 50.0 µM 27% | [3]; [7] 18% | [3]; [8] 48% | [4]; [7] 4% | [4]; [8] 6% | [4]; at 50.0 µM 18.4% | [5]; [7] -3% | [5]; [8] -4% | [5]; at 50.0 µM 12.6% | [6]; [7] 29% | [6]; [8] 66%

O=C1C=CC(=O)C1=Cc1ccc(Cl)c(Cl)c1
active: [1]; [7] 99% | [1]; [8] 99% | [1]; at 50.0 µM 98.8% | [2]; [7] 100% | [2]; [8] 99% | [2]; at 50.0 µM 98.9% | [3]; [7] 100% | [3]; [8] 98% | [3]; at 50.0 µM 98.7% | [4]; [7] 100% | [4]; [8] 99% | [4]; at 50.0 µM 99.2% | [5]; [7] 100% | [5]; [8] 99% | [5]; at 50.0 µM 98.8% | [6]; [7] 100% | [6]; [8] 99% | [6]; at 50.0 µM 99%

OC(C/C(=N\N=C(/CC(O)(C(F)(F)F)C(F)(F)F)c1ccccc1)c1ccccc1)(C(F)(F)F)C(F)(F)F
inactive: [1]; [7] -2% | [1]; [8] 2% | [1]; at 50.0 µM 62.6% | [2]; [7] -6% | [2]; [8] -11% | [2]; at 50.0 µM 51% | [3]; [7] -7% | [3]; [8] -17% | [3]; at 50.0 µM 50.9% | [4]; [7] 6% | [4]; [8] 12% | [4]; at 50.0 µM 62.1% | [5]; [7] 1% | [5]; [8] -5% | [5]; at 50.0 µM 69% | [6]; [7] -8% | [6]; [8] 3%
active: [6]; at 50.0 µM 71.1%
